Our source for the growth values is PubChem BioAssay (NCI).

Where “and” joins values, the source holds several entries; their conditions need not be identical. Identical values can stand only once. About 83,000 compounds went through this panel and 20% of them were active in at least one assay; those are over-represented in the sample as a whole.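 Method: cells in 96-well plates; compound added at one concentration; 48 h incubation; percent growth measured; values under 10 scored active.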 Values without a mark were called inactive. Calls of active or inactive are those of the source.

Holding throughout (assay): NCI-60 one-dose screen, 48 h (100 = growth as untreated, 0 = no growth, -100 = all killed)
Common to all, as to conditions: 10 µM unless noted

The subject of experiment [1] is SK-MEL-2 melanoma.
Experiment [2] relates to EKVX NSCLC.
Experiment [3] deals with SN12C renal.
Experiment [4] relates to UO-31 renal.
Experiment [5] has as its system TK-10 renal.
The test system of experiment [6] is ACHN renal.
The subject of experiment [7] is A498 renal.
Experiment [8] deals with CCRF-CEM leukemia.
The subject of experiment [9] is MOLT-4 leukemia.
Experiment [10] relates to CAKI-1 renal.

Turning to `CN1C(=O)C(O)(CC(=O)c2cc3ccccc3oc2=O)c2ccccc21` (stereo not drawn), the growth is 111% in [1]; 90.1% in experiment [2]; 88.8% in [3]; 57.3% in experiment [4]; 116% in experiment [5]; 98.1% in [6]. Moreover, the results for the growth in experiment [7] and in experiment [8] were 162% and 92%, respectively.

With `O=C(CSc1nnc(-c2ccc(-c3nc4ccc(Cl)cc4[nH]3)cc2)o1)Nc1ccc(Cl)cc1`, the growth in [1] is 14.7%; in experiment [2], 48.4%; in experiment [3], -11.6% (active); in experiment [4] it was 30.9%; in experiment [5], 73.7%; in [6], -69.3% (active). The values for the growth in [7], in experiment [8] and in experiment [9] were 127%, 4.89% (active) and 5.53% (active), respectively.

Consider `Cc1nc(Nc2ccccn2)sc1C1=NNC(c2ccccc2F)C1` (stereo not drawn), for which the growth in [2] was 72.4%; in experiment [3] it was 57.9%; in experiment [4], 48%; in experiment [5] it was 119%; in [6], 56.5%; in experiment [10] it was 61.8%. The growth in experiment [7] was 101%; in [8], 19.1%.

For the molecule `COC(=O)c1ccc(-c2c(-c3ccccc3)c(F)c3oc(C(=O)OC)c(N)c3c2-c2ccccc2)cc1`, the growth in experiment [1] is 99.6%; in [2] it was 90.4%; in experiment [3], 98.1%; in experiment [4], 88.6%; in experiment [5] it was 114%; in experiment [6] it was 102%. Further, the growth is 99% in experiment [7], 95% in experiment [8] and 66.5% in [9].

Regarding `CCN(C(=O)CN1C(=O)/C(=C/c2ccco2)SC1=S)C1CCS(=O)(=O)C1` (stereo not drawn), the growth in experiment [1] is 99.2%; in [2] it was 98%; in [3], 106%; in experiment [4], 83.6%; in experiment [5], 121%; in [6] it was 114%. Moreover, the growth in [7] is 105%; in [8], 105%; in [9], 103%.

On to `O=C(Nc1ccc(-c2ccc3c(c2)NC(=O)/C3=C\c2ccc[nH]2)cc1)Nc1ccc(Cl)c(Cl)c1`, for which the growth in [1] was 88.9%; in experiment [2], 46.5%; in experiment [3] it was 68.7%; in [4], 54.9%; in experiment [5], 77.6%; in experiment [6] it was 53.7%. Moreover, the growth was 101% in experiment [7] and 33.1% in experiment [8].

Turning to `C/C(=N\Nc1ccc(C(=O)O)cc1)c1cnn(-c2cc(=O)[nH]c3ccc(C)cc23)c1C`, the growth in experiment [1] was 106%; in experiment [2], 93%; in experiment [3], 92.6%; in experiment [4], 67.9%; in [5], 104%; in experiment [6] it was 99.4%. The growth in [7] was 108%; in experiment [8] it was 93%; in experiment [9] it was 97.8%.

`CN1CCN(C(=O)CCN(C(=O)Oc2cc3c(c4ccccc24)[C@H](CCl)CN3C(=O)c2cc3cc(OCCCN4CCC4)ccc3[nH]2)[C@H]2CCSSC2)CC1`: the growth in [1] was -83% (active); in [2], -89.3% (active); in experiment [3], 0.64% (active); in experiment [4], -37.7% (active); in experiment [5], -25.7% (active); in experiment [6], -30.5% (active). The growth is -40.9% (active) in experiment [7], -35.6% (active) in experiment [8] and -35.3% (active) in experiment [9].

In the case of `CN1CCN(CCS(=O)(=O)Nc2cc(-c3ccc4ncnc(Nc5ccc(F)c(Cl)c5)c4c3)cnc2Cl)CC1`, the growth in experiment [1] is -52.2% (active); in [2], -22.2% (active); in experiment [3] it was 27.7%; in experiment [4] it was 18.2%; in [5], 1.24% (active); in [6], 23.2%. Besides, the growth in experiment [7] is -30.9% (active); in experiment [8], 8.02% (active); in experiment [9], -49.7% (active).

For `CC1(C)CC(=O)C2=C(C1)OC(N)=C(c1nc3ccccc3[nH]1)C2c1ccc(Cl)cc1` (stereo not drawn), the growth in experiment [1] is 43.5% and 112%; in experiment [2], 57% and 100%; in [3] it was 79.7% and 105%; in [4], 71.2% and 86.4%; in experiment [5] it was 71.7% and 106%; in experiment [6], 62.4% and 106%. The growth in experiment [7] is 66.9% and 149%; in [8] it was 31.8% and 102%; in experiment [9] it was 17.6% and 103%.

Regarding `COc1ccc(-c2nnc3c(/C=C/c4ccc(Br)cc4)nc4ccccc4n23)cc1`, the growth in experiment [1] was 92.9%; in experiment [2], 54%; in experiment [3] it was -22.7% (active); in experiment [4], 41.1%; in experiment [5], 99.4%; in experiment [6] it was 23%. Moreover, the growth in [7] was 92.6%; in experiment [8] it was 8.22% (active); in experiment [9] it was 1.9% (active).

Turning to `OC1CCC(Cn2c(C(F)(F)F)cc3c(Cl)ncnc32)CC1` (stereo not drawn), the growth in experiment [1] is -89.4% (active); in [2], 65.7%; in [3], 18.5%; in [4], -80.2% (active); in experiment [5], 105%; in [6], -86.5% (active). Further, the growth in experiment [7] is 119%; in [8], -7.23% (active); in experiment [9], -43.5% (active).

Regarding `Cc1nc(N)ncc1-c1ccc2ncnc(N3CCc4cc(F)c(Cl)cc43)c2c1`, the growth in [1] was 100%; in [2], 20.3%; in experiment [3] it was 54.9%; in [4], 27.6%; in experiment [5] it was 5.99% (active); in [6], 27.2%. For the same molecule, the growth in experiment [7] is 25.3%; in experiment [8], 77.8%; in experiment [9], 11.1%.

For `c1ccc(CSc2nnc(-c3ccc4nc(-c5ccccc5)[nH]c4c3)o2)cc1`, the growth is 57.5% in [1]; 57.3% in [2]; -48.3% (active) in experiment [3]; 40.6% in [4]; -2.54% (active) in experiment [5]; 1.16% (active) in experiment [6]. Also, the growth in experiment [7] was -8.46% (active); in experiment [8], 73.8%; in [9] it was 58.2%.

On to `CS(=O)(=O)Nc1cccc(-n2c(COc3ccc(OC(F)(F)F)cc3)nc3ccccc32)c1`, for which the growth is 86.4% and 98% in [2]; 113% and 115% in experiment [3]; 51.1% and 87.7% in experiment [4]; 105% and 111% in experiment [5]; 81% and 109% in [6]; 61.4% and 99.4% in [10]. In addition, the growth in experiment [7] is 98.2% and 127%; in experiment [8] it was 93.3% and 99.8%.

For `O=C(N/N=C/c1ccc(B(O)O)s1)c1[nH]c2ccc(Br)cc2c1-c1ccccc1`, the growth was -82.6% (active) in [1]; -98.8% (active) in experiment [2]; -79.4% (active) in experiment [3]; -76.3% (active) in experiment [4]; -93.2% (active) in experiment [5]; -100% (active) in experiment [6]. Also, the growth was -88.3% (active) in [7], -16.5% (active) in experiment [8] and -8% (active) in [9].

With `Cc1cc(C(NC(=O)CCCCCNc2cccc3c2C(=O)N(C2CCC(=O)CC2=O)C3=O)c2cccc(N(C)C)c2)c(O)c2ncccc12` (stereo not drawn), the growth in experiment [1] was -1.61% (active); in experiment [2] it was 7.79% (active); in [3], 10.2%; in [4], 8.84% (active); in experiment [5], 42.4%; in experiment [6], 14.7%. Also, the growth was 26.9% in [7], -19.4% (active) in experiment [8] and -0.125% (active) in experiment [9].

With `Cc1ccc(-c2cc(-c3ccccc3)[nH]c(=O)c2C#N)cc1`, the growth in experiment [2] was 82.8%; in experiment [3], 86.5%; in experiment [4], 73.2%; in [5], 95.1%; in experiment [6], 79.1%; in experiment [10], 81.9%. The results for the growth in [7], in experiment [8] and in experiment [9] were 84.8%, 76.7% and 91.3%, respectively.

As for `Fc1ccc(Nc2nnc(-c3c[nH]c4ccccc34)o2)cc1`, the growth was 56.5% in experiment [2]; 56.2% in [3]; 44.4% in experiment [4]; 123% in experiment [5]; 77.5% in experiment [6]; 67.8% in experiment [10]. Also, the values for the growth in experiment [7], in experiment [8] and in experiment [9] were 133%, 16.3% and 29.6%, respectively.

With `COc1ccc2nc(NC(=O)c3ccc(N(C)C)cc3)sc2c1`, the growth in experiment [2] is 63.4%; in [3], 85.6%; in experiment [4], 46.7%; in [5], 115%; in experiment [6], 77.5%; in experiment [10], 79.6%. The growth in experiment [7] was 95.6%; in [8] it was 47.7%; in [9], 43.1%.

As for `CC1=C(C(=O)OCc2ccccc2)C(c2ccc(N(C)C)cc2)n2c(nc3ccccc32)N1` (stereo not drawn), the growth in experiment [2] is 46%; in [3], 98.2%; in experiment [4] it was 61.1%; in [5], 99.4%; in [6], 88.5%; in [10], 55.6%. Further, the growth in experiment [7] was 74.5%; in experiment [8], 105%; in experiment [9] it was 100%.

With `CC(C)(C)OC(=O)N1C/C(=C\c2ccc(F)cc2)C(=O)/C(=C/c2ccc(F)cc2)C1`, the growth in experiment [2] was -52.6% (active); in experiment [3] it was -93.7% (active); in experiment [4] it was -73.5% (active); in experiment [5], 10%; in [6], -100% (active); in experiment [10] it was -37.4% (active). For the same molecule, the growth was 97% in experiment [7], -6.19% (active) in experiment [8] and -7.57% (active) in experiment [9].

In the case of `Cc1ccccc1Nc1nnc(-c2c[nH]c3ccccc23)o1`, the growth is 20.1% in experiment [2]; 33.8% in experiment [3]; 33.8% in [4]; 60.2% in experiment [5]; 39.5% in experiment [6]; 29.4% in experiment [10]. The figures for the growth in experiment [7], in experiment [8] and in experiment [9] were 101%, 10.5% and 9.88% (active), respectively.

Regarding `CCCSc1nnc(-c2c(C)nc3sccn23)o1`, the growth in [2] is 66.8%; in experiment [3] it was 87.1%; in experiment [4], 69.9%; in experiment [5] it was 113%; in [6], 84.9%; in experiment [10], 79.4%. The growth in experiment [7] is 92.3%; in experiment [8] it was 86.3%; in [9], 94.4%.

As for `CCc1ccccc1NC(=O)N/C(N)=N/c1nc2ccccc2s1`, the growth in [2] was 27.6%; in experiment [3], 0.486% (active); in experiment [4] it was 34.7%; in [5] it was 19.8%; in experiment [6] it was 1.6% (active); in [10], 4.86% (active). The results for the growth in [7], in [8] and in experiment [9] were 60.3%, 4.47% (active) and 6.27% (active), respectively.

Take `FC(F)(F)CN1CCN(CCn2c(C(F)(F)F)cc3c(Cl)ncnc32)CC1`: the growth in experiment [2] is 70.8%; in experiment [3], 34.8%; in [4], -95.1% (active); in experiment [5], 114%; in experiment [6], -63% (active); in [10] it was 24.1%. Moreover, the values for the growth in experiment [7], in [8] and in experiment [9] were 104%, -16.8% (active) and -39% (active), respectively.

Regarding `COc1ccc2[nH]c(=O)c(CSc3ccccc3Nc3nccc(-c4ccc5c(c4)OCO5)n3)cc2c1`, the growth in [2] was 88%; in experiment [3], 89.4%; in [4] it was 75.8%; in [5], 99.7%; in experiment [6], 90.4%; in experiment [10], 68.5%. Moreover, the growth in [7] is 107%; in experiment [8], 69.8%; in experiment [9], 50.1%.

Regarding `O=C1Nc2ccc(F)cc2/C1=C/C(=O)c1cc2ccccc2oc1=O`, the growth in experiment [2] is 90.3%; in experiment [3] it was 104%; in [4] it was 62.1%; in experiment [5], 161%; in experiment [6], 62.5%; in experiment [10], 88.8%. Further, the growth was 128% in experiment [7], 39.6% in experiment [8] and 65% in experiment [9].
